S1P4 antag = S1P4 receptor antagonists, primary screen, cell-based | Sphingosine 1-phosphate receptor 4 (Homo sapiens), O95977 | S1P4-expressing cells, antagonist mode, reporter read-out | inhibition, % at 4.98 µM | actives 0.26% (n = 220,000) | AID 1510, 2009; in the data active means inhibition above about 29%;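 further: 0% = wells stimulated with agonist and 100% = vehicle wells without agonist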
Insulin prom inh = inhibitors of insulin promoter-driven GFP, primary screen, imaging, TRM-6 cells (human fetal islet line), eGFP reporter, cell count; reporter expression induced with tamoxifen; inhibition, % at 2 µM; actives 0.9% (n = 130,000); AID 1273, 2008;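 active means inhibition above the mean plus 3 SD, with well images judged a real hit on visual review, cut at about 60% in these data, passing the limit was not always enough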
EP2 modulator = EP2 receptor modulators, cAMP readout, primary screen, cell-based, HTRF cAMP, PGE2 stimulation | Prostaglandin E2 receptor EP2 subtype (Homo sapiens), P43116 | EP2-expressing cells, cAMP HTRF FRET, PGE2 co-stimulation | induction, % at 25 µM | actives 0.83% (n = 260,000) | AID 940, 2007;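 active means compounds whose cAMP rise, as percent of the full-agonist control response, exceeds 60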;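 further: rat C6 glioma line stably carrying human EP2 under a CMV promoter; the protocol text gives 20 µM as final concentration; 100% = response of wells given 1 µM PGE2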
S1P3 antagonist = S1P3 receptor antagonists, primary screen, cell-based; actives 0.27% (n = 170,000); inhibition, % at 4.98 µM; AID 485, 2006; CHO S1P3 NFAT-BLA reporter, FRET fluorescence, antagonist mode; Sphingosine 1-phosphate receptor 3 (Homo sapiens), Q99500;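 active means inhibition above the plate cutoff, the mean inhibition of test wells on that plate plus 3 SD, cut at about 28% in these data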;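 further: cells challenged with S1P at its EC80 of 0.8 µM; blue over green emission ratio from cleaved BLA substrate after 4 h stimulation; 0% = S1P-stimulated wells and 100% = unstimulated DMSO-only wells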
Target sequence (Q99500 whole entry, looked up): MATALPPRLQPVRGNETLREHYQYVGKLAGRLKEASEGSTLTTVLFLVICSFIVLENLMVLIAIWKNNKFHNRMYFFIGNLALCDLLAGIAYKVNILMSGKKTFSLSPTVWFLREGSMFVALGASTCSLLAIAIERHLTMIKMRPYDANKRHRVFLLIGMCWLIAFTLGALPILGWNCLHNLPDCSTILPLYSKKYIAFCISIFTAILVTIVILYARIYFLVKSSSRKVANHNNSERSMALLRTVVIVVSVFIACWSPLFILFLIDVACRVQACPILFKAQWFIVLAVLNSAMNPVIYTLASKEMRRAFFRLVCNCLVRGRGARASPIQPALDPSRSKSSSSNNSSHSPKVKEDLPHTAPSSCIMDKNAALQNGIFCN
S1P4 agonist = S1P4 receptor agonists, primary screen, cell-based; activation, % at 4.98 µM; actives 0.35% (n = 220,000); S1P4-expressing cell line, agonist reporter assay; in the data active means activation above about 11%;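 further: 0% = DMSO vehicle and 100% = reference agonist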
EP2 antag = human EP2 receptor antagonists, primary screen, TR-FRET cAMP, C6 glioma cells | actives 0.52% (n = 260,000) | C6 glioma cells expressing human EP2; cells stimulated with saturating PGE2 | AID 1422, 2008 | Prostaglandin E2 receptor EP2 subtype (Homo sapiens), P43116 | inhibition, % at 25 µM;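 active means percent inhibition above 40 after rounding to a whole number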;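 further: rat C6 glioma host cells with rolipram phosphodiesterase inhibitor present; the protocol text gives 20 µM as final concentration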
* marks the source's active call; other numbers are inactive results. Compounds with a hit are over-represented: about 2.4% of the library has one in this group of screens.

CC(C)Cc1cc(C(=O)NCc2cccs2)no1 was read as S1P4 antag 4, Insulin prom inh 100*, EP2 modulator 16, S1P3 antagonist -15, S1P4 agonist -1 and EP2 antag 10.
For COc1ccccc1NC(=O)c1ccc2c(c1)N(Cc1cc(C)ccc1C)C(=O)C(C)(C)O2 the results were EP2 modulator 64* and EP2 antag 15.
Screening O=C(NCCc1ccccc1)NC1CCCCC1 returned S1P4 antag 7, Insulin prom inh 80*, EP2 modulator 6, S1P3 antagonist -31, S1P4 agonist 0 and EP2 antag 14.
Cc1nc(-c2ccccc2)cc(=O)[nH]1 was read as S1P4 antag -20, EP2 modulator 12, S1P3 antagonist -7, S1P4 agonist 0 and EP2 antag 9.
For Cc1ccc(OCc2nnc(SCC(=O)N(C(C)C)C(C)C)n2Cc2ccco2)cc1 the results were EP2 modulator 2 and EP2 antag 13.
O=C1NC(=S)S/C1=C\c1ccc(Cl)c(Cl)c1 was read as EP2 modulator -54 and EP2 antag 13.
`CC(C)Sc1nc2ccccc2n1CC(=O)NCc1ccc2c(c1)OCO2` gave S1P4 antag 4, Insulin prom inh 91*, EP2 modulator 26, S1P4 agonist -1 and EP2 antag 6.
`Cc1sc2nc(C3CCCN(C(=O)Cc4cccc(F)c4)C3)[nH]c(=O)c2c1C` (stereo unspecified) gave EP2 modulator 14.
COc1ccc([C@H](C)NC[C@H](O)c2ccc(O)c(NC=O)c2)cc1 was read as S1P4 antag 4, Insulin prom inh 20, EP2 modulator 81*, S1P3 antagonist -8, S1P4 agonist 1 and EP2 antag 12.
O=C(Nc1nc2ccc(Cl)cc2s1)c1ccc(F)cc1 was read as EP2 modulator -19 and EP2 antag 12.
For Cc1cc(C)cc(NC(=O)Cn2cc(C(=O)C3CC3)c3ccccc32)c1 the results were EP2 modulator -3 and EP2 antag 12.
`CCc1cc(NN)n2nc3nc(C)cc(C)c3c2n1` gave EP2 modulator -27.
`Cn1c(=O)c2[nH]c(CCS)nc2n(C)c1=O` gave EP2 modulator 28 and EP2 antag 13.
`CCOc1cccc2cc(-c3nnc(-c4ccccc4)o3)c(=O)oc12` gave S1P3 antagonist 65*.
For c1ccc2c(c1)oc1c(Nc3ccc4c(c3)OCO4)ncnc12 the results were S1P4 antag 2, Insulin prom inh 15, EP2 modulator -26, S1P3 antagonist -45, S1P4 agonist 0 and EP2 antag 17.
Screening Cc1ccc2[nH]c(CCN(C)C)c(CSCc3c(CCN(C)C)[nH]c4ccc(C)cc34)c2c1 returned EP2 modulator -155 and EP2 antag 127*.
Screening Nc1cc(C(=O)O)c(Oc2ccc(Cl)cc2Cl)cc1C(=O)O returned S1P4 antag -5, Insulin prom inh 67*, EP2 modulator 46, S1P3 antagonist -3, S1P4 agonist 5 and EP2 antag 8.
`Nc1c(C(=O)Nc2ccc3c(c2)OCO3)sc2nc3cc4c(cc3cc12)OCCO4` gave EP2 modulator -71 and EP2 antag 15.
O=C(COC(=O)c1ccccc1C(=O)c1ccc(Cl)c([N+](=O)[O-])c1)NC1CCCCCC1 was read as S1P4 antag 20, Insulin prom inh 29, EP2 modulator -40, S1P4 agonist -3 and EP2 antag 8.
